Bioassay records deposited in PubChem BioAssay by several laboratories.
PLAP activator = activates human placental alkaline phosphatase. activation fold at 20 µM. purified PLAP enzyme, luminescent substrate read-out; hits give high values. actives 1.2% (n = 96,000); in the data active = activation fold above about 2
PostGolgi ctrl = yeast control strain growth, post-Golgi counter-screen | efflux-deficient yeast background strain, growth absorbance A615, 16 h | inhibition, % at 10 µM | actives 5% (n = 98,000)
Cav3 T inh = inhibitors of human Cav3.2 T-type calcium channel; O95180; Cav3.2-expressing cells, Fluo-4 calcium fluorescence FDSS; hits give low values; B-score at 10 µM; actives 4% (n = 100,000);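 active = single-dose well whose peak fluorescence ratio is a statistical outlier from its plate by either plate-standardised score or position-corrected B-score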
DAT uptake mod = modulates human dopamine transporter uptake under cocaine; LLC-PK1 hDAT cells, [14C]-dopamine uptake with cocaine IC80; actives deviate in either direction; B-score at 10 µM; actives 1.3% (n = 110,000); AID 449768;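 active = Z score or B-score, a plate-position-corrected score, falls beyond the plate's 99.7% confidence bounds, in either direction; inactive = both scores lie inside the 99.7% bounds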
PostGolgi yeast = growth inhibition of a yeast mutant, post-Golgi transport screen. post-Golgi transport phenotypic cell assay. inhibition, % at 10 µM. actives 0.9% (n = 98,000). AID 739;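 also: yeast cells grown in 1536-well plates; yeast grown about 18 h at 30C before absorbance read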
D1 mod = allosterically modulates the human D1 dopamine receptor. HEK293 D1, CRE-luciferase, dopamine EC30 potentiation; actives deviate in either direction. P21728. actives 5.9% (n = 58,000). AID 641. B-score at 10 µM;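 active = luminescence count or its row- and column-corrected plate score outside the 99.7% band of the plate's sample wells, on either side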
Target sequence (P21728 whole entry, looked up): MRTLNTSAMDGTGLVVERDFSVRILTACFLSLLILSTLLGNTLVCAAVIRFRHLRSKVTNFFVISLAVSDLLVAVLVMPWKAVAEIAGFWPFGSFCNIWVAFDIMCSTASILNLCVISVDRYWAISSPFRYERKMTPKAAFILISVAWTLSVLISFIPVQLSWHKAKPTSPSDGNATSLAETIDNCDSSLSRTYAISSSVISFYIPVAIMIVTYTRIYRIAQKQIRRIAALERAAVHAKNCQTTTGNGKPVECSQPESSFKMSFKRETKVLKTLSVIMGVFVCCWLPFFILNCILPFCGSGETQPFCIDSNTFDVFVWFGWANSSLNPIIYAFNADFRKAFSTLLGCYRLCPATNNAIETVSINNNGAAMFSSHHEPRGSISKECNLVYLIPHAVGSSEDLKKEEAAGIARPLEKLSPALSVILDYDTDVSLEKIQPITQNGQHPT
D1 PAM confirm = confirmation of human D1 dopamine receptor allosteric modulators. shares compounds with D1 mod. HEK293 D1 CRE-luciferase, dopamine EC30 potentiation; hits give high values. luminescence at 10 µM. actives 88% (n = 2,200). AID 642;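 active = luminescence in either of two replicates above the same-plate mean plus 3 SD of the low-dose dopamine control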
D1 ag no DA = D1 (human) signaling in absence of dopamine; shares compounds with D1 mod; HEK293 D1 CRE-luciferase, luminescence, no dopamine; hits give high values; luminescence at 10 µM; actives 0.8% (n = 1,900); AID 646; in the data active = luminescence above about 3900
Isoprot counter = counter-screen for D1 modulators: isoproterenol response in HEK293 cells. shares compounds with D1 mod. HEK293 D1 CRE-luciferase, isoproterenol EC30 counter-screen. calls only at 10 µM. actives 63% (n = 2,200). AID 647;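 active = luminescence in either replicate above plate mean of wells with a partly effective reference agonist dose plus 3 SD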;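 also: isoproterenol raises cAMP through native beta-adrenoceptor Gs so signal bypasses D1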
Of the large screens only hits and unclear results are named; the others gave an inactive call (follow-up assays come after a bar, where shown). This is a sample that favours compounds with a hit; in the whole collection about 12% have one here. Rule as the data show it, unless noted: active = inhibition above about 30%; inactive = the rest.

CC1(C)CNC(=O)c2sc(N3CCOCC3)nc2C1	none
COCCCn1c2nc3ccccc3nc2c2c(=O)n(CC3CCCO3)cnc21 (stereo not drawn)	D1 mod 6.36 | D1 PAM confirm 8104 | Isoprot counter inactive
Cc1noc(C)c1CSc1nnc(-c2ccccc2)n1Cc1ccco1	D1 mod 4.7 | D1 PAM confirm inactive | D1 ag no DA inactive | Isoprot counter inactive
COc1cc2cc(CN(Cc3ccc4c(c3)OCO4)C(=O)c3ccco3)c(=O)[nH]c2cc1OC	none (no result: PLAP activator, PostGolgi ctrl, PostGolgi yeast, D1 mod)
CCOc1nc(C#N)nc(N2CCCCC2)n1	D1 mod 2.56 | D1 PAM confirm 10912 | D1 ag no DA inactive | Isoprot counter active
O=C(Nc1ccccn1)C(NS(=O)(=O)c1cccc2nsnc12)c1ccccc1 (stereo not drawn)	none
COC(=O)c1ccccc1NC(=S)NC(NC(=O)c1ccco1)C(Cl)(Cl)Cl (stereo not drawn)	none (no result: D1 mod)
Cc1ccccc1Nc1nc(N)nc(COC(=O)CCS(=O)(=O)c2ccccc2)n1	none
CC(=O)C(Sc1ccc2nnc(-c3ccc(F)cc3)n2n1)C(C)=O	none
COc1ccccc1NC(=O)c1csc(-n2nc(C)cc2C(F)(F)F)n1	none (no result: D1 mod)
COc1ccc(Nc2nc3ccccc3nc2-n2nc(C)cc2C)cc1	none (no result: D1 mod)
CCOc1ccc(Br)cc1-c1noc(-c2cccs2)n1	D1 mod 6.7 | D1 PAM confirm 22604 | D1 ag no DA inactive | Isoprot counter active
CCCC1(C(=O)OCC)NC(c2ccc(N(C)C)cc2)C2C(=O)N(c3ccc(OCC)cc3)C(=O)C21 (stereo not drawn)	D1 mod 2.9 | D1 PAM confirm inactive | D1 ag no DA inactive | Isoprot counter inactive
O=S(=O)(Nc1nc2ccccc2nc1NCc1ccco1)c1cccs1	D1 mod 8.4 | D1 PAM confirm 15532 | D1 ag no DA inactive | Isoprot counter active
COc1ccc(CCN2C(=O)CC(C(N)=O)SC2=Nc2ccccc2)cc1OC (stereo not drawn)	none
COc1ccc(OCCN2C(=O)NC(C)(c3ccc(C)cc3)C2=O)cc1 (stereo not drawn)	none (no result: PLAP activator)
Nc1nc2n(n1)C(c1cccc(Br)c1)CC(c1ccc(F)cc1)N2 (stereo not drawn)	D1 mod 14 (no result: PLAP activator) | D1 PAM confirm 13072 | D1 ag no DA inactive | Isoprot counter active
CCOC(=O)c1ccccc1NC(=O)c1ccc(NS(C)(=O)=O)cc1	D1 mod 19.2 | D1 PAM confirm 19196 | D1 ag no DA inactive | Isoprot counter active
Cn1c(NC(=O)c2ccc(Cl)cc2Cl)cc(=O)n(C)c1=O	D1 mod 4.5 (no result: Cav3 T inh) | D1 PAM confirm 8676 | D1 ag no DA inactive | Isoprot counter active
Cc1ccc(S(=O)(=O)/C(C#N)=C/c2c(N3CC(C)OC(C)C3)nc3c(C)cccn3c2=O)cc1 (stereo not drawn)	none (no result: D1 mod)
NS(=O)(=O)c1ccc(S(=O)(=O)N2CCCC2)cc1	none (no result: D1 mod)
COc1cccc(-c2nnc3sc(C4CCCCC4)nn23)c1	PostGolgi ctrl 33, DAT uptake mod -8.3, D1 mod 5.5 | D1 PAM confirm 12024 | D1 ag no DA inactive | Isoprot counter active
c1ccc(C2CC(c3ccccc3)n3ncnc3N2)cc1 (stereo not drawn)	D1 mod 4.4 | D1 PAM confirm 6308 | D1 ag no DA inactive | Isoprot counter inactive
CCOc1ccc(-c2nc(S(=O)(=O)c3ccccc3)c(NCc3cccnc3)o2)cc1	D1 mod 5.7 (no result: Cav3 T inh) | D1 PAM confirm 8380 | D1 ag no DA inactive | Isoprot counter active
CC(C)CCSc1nc2c(c(=O)[nH]c(=O)n2C)n1CCc1ccccc1	D1 mod 2.6 (no result: PLAP activator, Cav3 T inh) | D1 PAM confirm 15840 | D1 ag no DA inactive | Isoprot counter active
CSc1nc(C)cc(SCCO)n1	none
COc1ccc(S(=O)(=O)N2CCc3ccccc32)cc1C(=O)OCc1nnc(-c2ccccc2)o1	D1 mod 3.2 | D1 PAM confirm 7576 | D1 ag no DA inactive | Isoprot counter active
COc1cc2c(cc1OC)-c1cc(NC3CCCCCC3)nc(=O)n1CC2	D1 mod 4.01 | D1 PAM confirm 20748 | D1 ag no DA inactive | Isoprot counter active
CCOCCOC(=O)C1=C(C)NC2=C(C(=O)CC(c3cccs3)C2)C1c1ccsc1 (stereo not drawn)	none
COCCCNc1nc(-c2ccncc2)nc2ccccc12	D1 mod 5.7 | D1 PAM confirm 6996 | Isoprot counter active
COc1ccc(NC(=O)CN2CCN(C3c4ccccc4-c4ccccc43)CC2)cc1	none (no result: D1 mod)
CCSc1nc2c(c(=O)[nH]c(=O)n2C)n1Cc1ccc(Cl)cc1	D1 mod 5.47 | D1 PAM confirm 15452 | D1 ag no DA inactive | Isoprot counter active
CCC(=O)NC(Nc1sc2c(c1C(=O)OC)CCN(C)C2)(C(F)(F)F)C(F)(F)F	none (no result: PLAP activator, PostGolgi ctrl, PostGolgi yeast, D1 mod)
c1ccc(Oc2nc(Oc3ccccc3)nc(N3CCOCC3)n2)cc1	PostGolgi ctrl 31.1, D1 mod 3.75 (no result: Cav3 T inh) | D1 PAM confirm 6884 | Isoprot counter active
COc1ccc(C2CC(=O)c3cnc(NC(=O)c4cccc(OC)c4)nc3C2)cc1 (stereo not drawn)	none
CC(=O)OC(Cn1ccnc1)c1ccccc1 (stereo not drawn)	none
COc1ccc(NC(=O)CSc2nnc(Cc3cccn3C)n2-c2ccc(F)cc2)cc1	none
NC(=O)c1cc(-c2ccccc2)nc(Oc2ccccc2)n1	D1 mod 8.86 | D1 PAM confirm 10904 | Isoprot counter active
Cn1c(=O)c2c(nc(SCCCO)n2Cc2ccccc2Cl)n(C)c1=O	D1 mod 3.9 | D1 PAM confirm 6636 | D1 ag no DA inactive | Isoprot counter inactive
CS(=O)(=O)N1CCCC(C(=O)NCCCN2CCOCC2)C1 (stereo not drawn)	none
Nc1nc2n(n1)C(c1ccco1)CC(c1ccc(F)cc1)N2 (stereo not drawn)	D1 mod 7 | D1 PAM confirm 9024 | D1 ag no DA inactive | Isoprot counter inactive
CCOC(=O)N1CCN(Cc2nc(-c3ccccc3)no2)CC1	none
CCCCc1nc2n[nH]c(N)c2c2c1CCCC2	D1 mod 21 | D1 PAM confirm 20280 | D1 ag no DA inactive | Isoprot counter active
Nc1c(-c2ccccc2)cnn1-c1ccc(C(=O)O)cc1	none (no result: D1 mod)
CC(=O)C1=C(C)Nc2ncnn2C1c1ccc(Cl)cc1Cl (stereo not drawn)	none
Cn1c(SCC(=O)NCc2ccco2)nc2ccccc2c1=O	none
COc1cc(C(=O)Nc2ccc(-c3nc4cc(C)ccc4o3)c(O)c2)cc(OC)c1OC	PLAP activator 2.7, D1 mod 3.12 | D1 PAM confirm inactive | Isoprot counter inactive
